Data as given in PMC5540273 (PLoS ONE, 2017).

system: T1, CDC2L1; conditions: concentration: 1 μM, replicates: in singlicate; n = 1
T1 construct: gene CDK11B
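Note: KINOMEscan kinase panel screen.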

Row | Compound | %Inh
1 | COc1cccc(C(=O)Nc2cccc(Oc3ccc4nc(NC(=O)C5CC5)cn4n3)c2)c1 | 0%
2 | Cl.Cl.NCC(NC(=O)c1cc(-c2ccccc2)c(-c2ccnc3[nH]ccc23)s1)c1ccccc1 (centres unmarked) [GSK1321561] | 0%
3 | CC(=O)Nc1nc2cnc(Nc3cc(NC(=O)c4cccc(C5(C#N)CC5)c4Cl)ccc3C)nc2s1 | 43%
4 | COc1cccc(NC(=O)NC2CCN(c3ccnc(Nc4cc(OC)c(OC)c(OC)c4)n3)C2)c1 (centres unmarked) [GSK1379763] | 1%
5 | COc1cc2c(cc1OCCN1CCNCC1)ncc1c3ccc(C#N)cc3[nH]c21 | 14%
6 | CSc1cccc2c(-c3ccncn3)c(-c3ccc(F)cc3)nn12 [GW514786] | 0%
7 | Cn1cc(-c2ccc3c(c2)CCN3C(=O)Cc2cccc(Cl)c2)c2c(N)ncnc21 [GSK2606590] | 0%
8 | CCS(=O)(=O)c1ccc(OC)c(Nc2nccc(-c3c(-c4cccc(NC(=O)c5c(F)cccc5F)c4)nn4ncccc34)n2)c1 [GSK326180] | 0%
9 | CCn1c(-c2nonc2N)nc2c(C#CC(C)(C)O)ncc(OCCCCN)c21.O=C(O)C(F)(F)F.O=C(O)C(F)(F)F [GSK507274] | 0%
10 | O=C(Nc1cccc(-c2nn3ccccc3c2-c2ccnc(Nc3cccc(C(F)(F)F)c3)n2)c1)c1c(F)cccc1F [GSK292658] | 0%
11 | CN(c1ccc(NC(=O)Nc2cc(C(F)(F)F)ccc2F)cc1)c1ccnc(Nc2ccc(S(N)(=O)=O)cc2)n1 [GW809893] | 88%
